Screening results deposited in PubChem by Buhrlage Lab, Dana-Farber Cancer Institute and Novartis Institutes for BioMedical Research (Cambridge, Mass).
USP28 inh – inhibitors of human USP28 deubiquitinase. inhibition, % at 25 µM. Q96RU2. purified USP28, Ub-rhodamine cleavage fluorescence, 30 min. actives 3% (n = 47,000)
USP30 inh – inhibitors of human USP30 deubiquitinase; inhibition, % at 25 µM; AID 1645860; Q70CQ3; actives 5.3% (n = 47,000); purified USP30, Ub-rhodamine cleavage fluorescence
USP17 inh – inhibitors of human USP17 deubiquitinase | A8MUK1 | purified USP17, Ub-rhodamine cleavage fluorescence, 3 h | inhibition, % at 50 µM | actives 6.5% (n = 47,000) | AID 1645855
USP8 block – blocks human USP8 ubiquitin-rhodamine cleavage. AID 1645853. P40818. actives 4.2% (n = 47,000). inhibition, % at 20 µM. purified USP8, Ub-rhodamine cleavage fluorescence, 30 min
USP10 block – inhibitors of human USP10 deubiquitinase; Q14694; purified USP10, Ub-rhodamine fluorescence, 60 min; inhibition, % at 20 µM; actives 1.1% (n = 47,000); AID 1645856
Numbers without * were called inactive; x = no result given. A selection: hits, their analogues and other compounds. The true share with any hit is near 14%. No stated cut-off is given here; in the data, active means inhibition above about 30%; inactive means the rest.

SMILES	USP28 inh	USP30 inh	USP17 inh	USP8 block	USP10 block
CCOC(=O)c1ccc(NC(=O)Cn2c(=O)n(CC(=O)NCCc3ccc(OC)c(OC)c3)c(=O)c3sccc32)cc1	21.4	66.2*	24.8	13.0	3.0
CC1CCCN(CCCNC(=O)c2ccc3c(c2)NC(=O)C2CCCN32)C1 (centres undefined)	-51.4	-168.5	-29.8	29.6	-5.3
COc1ccc(/C=C/c2cc(OC)cc(=O)o2)cc1	17.4	32.3*	30.1*	5.2	4.7
CC(=O)Nc1ccc(NC(=O)C(C)Nc2ccc(Oc3ccccc3)cc2)cc1 (centres undefined)	0.3	-81.0	3.7	61.2*	-0.2
O=C(O)c1ccccc1C(=O)Nc1ccc(SC(C(=O)Nc2ccccc2Cl)c2ccccc2)cc1 (centres undefined)	23.8	4.2	47.4*	-1.3	49.3*
Cc1ccc(C)c(NC(=O)CCc2nc(CSc3nc4ccccc4o3)no2)c1	19.6	52.3*	15.3	-4.0	1.6
Cc1cc(C)n2nc(NCc3c(F)cccc3Cl)nc2n1	23.0	18.5	0.4	16.1	2.7
Cc1cccc(C(=O)N(CCO)Cc2cc3c(C)ccc(C)c3[nH]c2=O)c1	3.3	13.6	-4.2	-17.4	-1.6
Cc1ccc(NC(=O)Cc2nnc3cc(-c4nc(C)no4)ccn23)cc1	42.4*	68.5*	12.6	62.4*	46.1*
O=C(NCCCN1CCN(Cc2ccccc2)CC1)C1CCCN(S(=O)(=O)N2CCC3(CC2)OCCO3)C1 (centres undefined)	-8.1	-0.6	-7.1	-6.9	-0.7
CCCn1cc(S(=O)(=O)N2CC[C@H]3NCCCCC[C@H]32)c(C)n1	-1.4	-24.7	-0.1	-7.5	-2.8
CC(C)(C)OC(=O)N1CCCCC12CNc1ccccc1C2 (centres undefined)	9.1	14.0	5.3	12.3	5.2
Cc1cc(-c2cnc(N3CCCC3)nc2C2CCN(c3ncccn3)CC2)on1	6.0	23.2	6.3	4.6	4.4
O=C(Nc1cccc(-c2nc(-c3ccc(=O)[nH]c3)no2)c1)c1ccco1	-23.6	-197.4	2.0	63.2*	-8.9
c1cc(-c2ccc(-c3noc([C@@H]4CCCN4C4CCOCC4)n3)cn2)ccn1	-9.9	-37.1	-13.4	0.1	-3.7
Cc1cccc(NC(=O)Nc2ccccc2OCc2cc(=O)n3cccc(C)c3n2)c1	24.0	29.3	9.2	36.2*	26.1
CCc1noc(-c2ccn3c(CC(=O)Nc4ccccc4C)nnc3c2)n1	1.2	11.6	25.1	76.0*	18.0
Cc1ccc2nc(N3CCN(C(=O)Cc4ccccc4)CC3)sc2c1	-8.0	-4.0	2.2	-6.0	2.1
Cc1nn(C)cc1C(=O)N1CCC2(CC1)CC1(CO2)Nc2ccccc2-n2cccc21 (centres undefined)	-19.7	-35.5	37.7*	56.8*	-2.0
Cc1cc(NC(=O)c2ccccc2F)ccc1-c1cc2ccccc2oc1=O	13.6	12.1	4.7	-22.0	4.3
O=C(CCn1c(=O)c2ccccc2n(Cc2ccc(F)cc2Cl)c1=O)NCc1ccco1	6.5	15.3	38.2*	47.8*	40.0*
O=C(O)c1ccccc1-c1ccccc1C(=O)N1CCOCC1	-0.5	4.7	3.4	3.3	0.8
Cc1ccc(CC(=O)Nc2nnc(C3CC(=O)N(c4cc(C)cc(C)c4)C3)s2)cc1 (centres undefined)	-9.1	-11.4	-4.5	-4.3	4.2
Cc1c(-c2nc(-c3ccccc3Cl)no2)nnn1-c1cccc(F)c1	26.8	62.2*	35.9*	27.8	38.1*
Cc1cc2c3c([nH]c2cc1S(=O)(=O)NCCc1ccccc1)CC(C)(C)CC3=O	-0.1	-0.2	-0.1	0.2	1.3
SMILES	USP28 inh	USP30 inh	USP17 inh	USP8 block	USP10 block
CCOC(=O)CSc1nnc(Cc2cc(=O)[nH]c(=O)[nH]2)n1-c1cccc(C)c1	-0.4	12.9	0.5	-0.1	1.8
CCc1nnc(-c2cc(S(=O)(=O)N3CCC(C)CC3)c[nH]2)o1	-9.0	-1.4	24.2	3.0	3.9
O=c1c2[nH]c3ccccc3c2ncn1Cc1cccnc1	4.0	-1.3	4.6	-4.6	2.4
CSc1nc2ncc3c(=O)n(CCc4ccccc4)ccc3n2n1	7.7	44.1*	62.2*	15.6	1.9
O=C(O)C1CCC1C(=O)N1CCN(c2ccc(C(F)(F)F)cn2)CC1 (centres undefined)	8.0	3.0	11.3	12.1	0.1
CC(=O)O[C@H]1CC[C@]2(C)[C@H]3C(=O)C=C4[C@@H]5C[C@@](C)(C(=O)O)CC[C@]5(C)CC[C@@]4(C)[C@]3(C)CC[C@H]2C1(C)C	-6.8	5.4	7.2	7.9	14.0
Cc1cccc(C)c1OCC(=O)Nc1onc2c1CCCC2	-4.6	2.2	-11.3	-22.9	3.0
O=C(Nc1ccccc1Sc1ncc(-c2ccc(Cl)cc2)cn1)c1ccco1	14.2	24.4	52.0*	21.0	5.0
Clc1cc(-c2nc(-c3cccc(-c4ccn[nH]4)c3)no2)ccn1	1.0	5.3	40.9*	0.8	0.5
Cc1ccc(S(=O)(=O)Nc2nc(-c3ccc4c(c3)NC(=O)C(C)O4)c(C)s2)cc1 (centres undefined)	21.6	25.7	x	49.7*	40.5*
Cc1noc(C)c1-c1ccc(S(=O)(=O)Nc2cccc(F)c2)cc1	-8.1	-16.3	-2.7	-5.4	5.1
COc1ccc(OCC(=O)NCCC2=CCCCC2)c([N+](=O)[O-])c1	1.1	9.7	-2.3	-96.3	2.0
Cc1nn2c(CNS(=O)(=O)Cc3cc(F)cc(F)c3)c(C)nc2s1	7.6	17.3	-0.1	10.3	-1.1
Cn1c(=O)c2nc(-c3nc4ccccc4s3)c(N)nc2n(C)c1=O	-151.5	-216.0	-86.3	-5.8	-4.7
N#Cc1ccc(Cc2ncc(C(F)(F)F)cc2Cl)s1	59.8*	-0.1	2.7	0.3	2.7
COc1ccccc1CNC(=O)COc1ccccc1-c1nnc(-c2ccccc2)o1	-41.6	30.5*	18.9	5.7	6.5
c1ccc(CN(Cc2ccccc2)c2ncnc3c2cnn3-c2ccccc2)cc1	4.8	9.4	0.6	1.1	7.0
CN(c1ccccc1)C1COC2(CCN(C(=O)CN3CCCCC3)CC2)C1 (centres undefined)	8.6	15.2	13.3	16.6	-0.4
Oc1ccc(-c2nnc(Nc3ccc(Cl)c(Cl)c3)c3ccccc23)cc1	19.7	-28.7	48.9*	52.6*	21.4
CN1[C@@H](CCC(=O)N2CCC(O)CC2)CNC(=O)[C@@H]2[C@H]1CCN2Cc1ccc(F)cc1	12.5	14.3	-64.9	38.4*	-4.1
Cc1cc(C)c(NC(=O)CSC2=C(C#N)C(c3ccc(C)o3)C3=C(CCCC3=O)N2)c(C)c1 (centres undefined)	31.4*	35.4*	19.2	-25.9	19.0
Cc1cc(NC(=O)Cn2c(=O)n(CC3CCC(C(=O)NCCc4ccccc4)CC3)c(=O)c3ccccc32)n[nH]1 (centres undefined)	29.9	45.0*	58.1*	36.5*	14.7
O=C(NCc1cccc(F)c1)c1ccc2c(c1)NC(=O)C1CCCN21 (centres undefined)	-11.8	-58.7	47.6*	66.8*	-8.3
COc1ccccc1OCCCn1c(CN(C)C(=O)c2ccco2)nc2ccccc21	1.0	-0.7	-10.0	-7.4	0.6
Cn1nnc2ccc(-c3noc(Cc4cccc(F)c4)n3)cc21	0.1	-10.7	-3.7	-10.3	-1.4
CCOc1cc(-c2noc(-c3ccccc3)n2)ccc1OCC(=O)Nc1ncccc1C	7.3	31.5*	37.8*	14.4	3.4
Cc1cc(=O)n(CC(=O)Nc2ccccc2F)c(N2CCCCC2)n1	-7.1	-12.2	2.0	-10.3	3.1
COc1ccc(F)cc1S(=O)(=O)N1C[C@@H]2C[C@H](NC(=O)c3cccnc3)[C@H]1C2	-8.8	0.1	-17.8	-154.7	-0.2
